Reference: the supplement of paper PMC7156485

Each compound was assayed on HCC1569 (assay: H1.0 immunofluorescence intensity relative to DMSO (% of DMSO); higher = stronger H1.0 induction, active = 140 or more). Conditions: concentration: 10 µM; 24 h.
Method in brief: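 HCC1569 and TDF cells (800 per well, 384-well plates, RPMI with 10% FBS) were treated with compounds at 10 µM for 24 h at 37 °C, in triplicate. Cells were fixed in 3.7% formaldehyde and stained with a rabbit anti-H1.0 antibody, an AlexaFluor 647 secondary and DAPI; six fields per well were imaged at ×10. H1.0 nuclear intensity or cell number is expressed as percent of the plate DMSO control, taking the median of replicates. HCC1569 values were smoothed for positional effects.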
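Note: TDF is a line of transformed human dermal fibroblasts of mesenchymal origin.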

H1.0 immunofluorescence intensity, inactive:
Clc1ccc(COC(Cn2ccnc2)c2ccc(Cl)cc2Cl)c(Cl)c1 (configuration not stated) [Miconazole] 114
Cn1nc2c3c(cccc31)C(=O)c1ccccc1-2 [JNK Inhibitor,                    Negative Control] 136
O=c1cc(-c2ccccc2)oc2cc(O)ccc12 [7-Hydroxyflavone] 88.8
CC(=O)Oc1ccccc1C(=O)O [Acetylsalicylic acid] 88.3
CN(C)C(=O)Nc1cccc(-c2ccc(N(C)C)cc2)c1 [3-(4'-(dimethylamino)-[1,1'-biphenyl]-3-yl)-1,1-dimethylurea] 87.2
O=C(O)c1cc(O)ccc1O [Gentisic acid] 93.5
CN(CC=CC#CC(C)(C)C)Cc1cccc2ccccc12.Cl 98.4
